In the library only some 3.2% were active in any assay of this set; here they are far more common.
Rv3671c inh – inhibitors of M. tuberculosis serine protease Rv3671c. inhibition, % at 5.96 µM. 320,000 compounds, 0.048% hits; in the data active means inhibition above about 38%;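 further: extracellular domain of Rv3671c used as enzyme; 0% = enzyme with DMSO and 100% = no enzyme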
GDH-TPI counter – GDH-TPI coupled enzyme inhibition counter-screen; AID 588335; inhibition, % at 4.8 µM; GDH-TPI coupled enzyme counterscreen, NADH absorbance; 360,000 compounds, 1.2% hits; in the data active means inhibition above about 30%;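 further: 0% = DMSO wells and 100% = wells lacking the enzyme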
FBA Mtb inh – Mtb fructose-bisphosphate aldolase inhibition. purified M. tuberculosis FBA, fluorescence read-out. inhibition, % at 1 µM. 360,000 compounds, 2.3% hits. AID 588726; in the data active means inhibition above about 27%;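 further: 0% = vehicle and 100% = reference inhibitor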
Target sequence (P9WQA3 whole entry, looked up): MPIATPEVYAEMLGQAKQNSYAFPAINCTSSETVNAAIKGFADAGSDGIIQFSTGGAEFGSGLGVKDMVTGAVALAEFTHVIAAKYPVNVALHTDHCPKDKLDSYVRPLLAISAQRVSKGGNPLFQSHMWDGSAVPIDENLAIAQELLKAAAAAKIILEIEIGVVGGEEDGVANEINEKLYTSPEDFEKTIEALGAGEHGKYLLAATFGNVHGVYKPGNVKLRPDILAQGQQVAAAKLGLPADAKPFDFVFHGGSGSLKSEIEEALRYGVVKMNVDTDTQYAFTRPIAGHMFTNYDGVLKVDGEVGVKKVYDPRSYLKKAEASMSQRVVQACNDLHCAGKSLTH
Mtb bLac sens – beta-lactam sensitization of Mtb H37Rv; M. tuberculosis H37Rv growth with meropenem, percent inhibition; 330,000 compounds, 0.27% hits; inhibition, % at 25 µM; call rule not given here;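 further: growth measured after seven days incubation then overnight dye step; 0% = bacteria only wells and 100% = bacteria with antibiotic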
SSB-PriA inh – inhibitors of Klebsiella pneumoniae PriA binding to SSB C-terminal tail | AID 1272365 | AlphaScreen SSBct-PriA binding, biotinylated peptide | 430,000 compounds, 0.6% hits | inhibition, % at 33 µM; in the data active means inhibition mostly above about 37%, no sharp cut-off; inactive means mostly below about 20%;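 further: plate controls were negative control peptide for no effect and reference peptide for full effect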
Mtb UGM inh – inhibitors of M. tuberculosis UDP-galactopyranose mutase; inhibition, % at 10 µM; 320,000 compounds, 0.06% hits; purified UGM, fluorescence polarization probe displacement; P9WIQ1; in the data active means inhibition above about 10%, passing the limit was not always enough; inconclusive means no clear call, values can overlap the other calls
An asterisk follows results filed as active.

What do the screens show for `CC1CCN(c2cc(NC(=O)c3ccncc3)ncn2)CC1`?
SSB-PriA inh: 0

Results for Cc1c(CC(=O)N2CCN(C(=O)C3COc4ccccc4O3)CC2)c(=O)oc2c(C)c(O)ccc12 (stereo not given) ?
Rv3671c inh: -5; GDH-TPI counter: 23; FBA Mtb inh: active; Mtb bLac sens: -4; SSB-PriA inh: 7; Mtb UGM inh: -1

Results for COc1ccc(NC(=O)N2c3ccc(OC)cc3C(C)=CC2(C)C)cc1 ?
Rv3671c inh: -36; GDH-TPI counter: 7; FBA Mtb inh: 8; Mtb bLac sens: -6; SSB-PriA inh: 54*; Mtb UGM inh: 1

How did c1ccc2c3c(cc(N4CCOCC4)c2c1)OC1(N2CCOCC2)CCCCC1O3 (stereo not given) do in these assays?
Rv3671c inh: -14; GDH-TPI counter: 1; FBA Mtb inh: 89*; Mtb bLac sens: -3; SSB-PriA inh: -8; Mtb UGM inh: 2

How did Cc1n[nH]c(C)c1NC(=O)c1cc([N+](=O)[O-])ccc1Cl do in these assays?
Rv3671c inh: -2; GDH-TPI counter: 5; FBA Mtb inh: 142*; Mtb bLac sens: -2; SSB-PriA inh: 6; Mtb UGM inh: 0

What do the screens show for `COc1ccc(-c2nc3ccccc3o2)cc1OC`?
Rv3671c inh: 9; GDH-TPI counter: -5; FBA Mtb inh: 10; Mtb bLac sens: -1; SSB-PriA inh: -8; Mtb UGM inh: 1

Results for O=C(Nc1cccc(F)c1)/C(=C\c1ccco1)NC(=O)c1ccco1 ?
Rv3671c inh: 2; GDH-TPI counter: 39*; FBA Mtb inh: 0; Mtb bLac sens: 0; SSB-PriA inh: -3; Mtb UGM inh: 2

What do the screens show for `Cc1ccn2c(C(=O)N/N=C\c3ccc4c(c3)OCO4)c(C)nc2c1`?
Rv3671c inh: -6; GDH-TPI counter: 46*; FBA Mtb inh: -1; Mtb bLac sens: 0; Mtb UGM inh: 3

What do the screens show for `CC(=O)c1ccc(NC(=S)NNC(=O)c2ccncc2)cc1`?
Rv3671c inh: -8; GDH-TPI counter: 32*; FBA Mtb inh: 1; Mtb bLac sens: 97; SSB-PriA inh: -12; Mtb UGM inh: -1

Results for O=C(O)COc1ccc(C=NNC(=O)c2ccccc2Br)cc1 ?
SSB-PriA inh: -9

Results for CCc1cc(=O)oc2cc(C)cc(OCc3nn[nH]n3)c12 ?
Rv3671c inh: -4; GDH-TPI counter: 9; FBA Mtb inh: 119*; Mtb bLac sens: -11; SSB-PriA inh: 4; Mtb UGM inh: 1

Results for Cc1ccc(N(CC(=O)N/N=C/c2cc(C)n(-c3ccccc3)c2C)S(C)(=O)=O)c(C)c1 ?
Rv3671c inh: 0; GDH-TPI counter: -1; FBA Mtb inh: -1; Mtb bLac sens: -2; Mtb UGM inh: 3

Results for Cc1ccsc1C1Nc2ccc3ncccc3c2C2=C1C(=O)CC(C)(C)C2 (stereo not given) ?
Rv3671c inh: 8; GDH-TPI counter: 28; FBA Mtb inh: -3; Mtb bLac sens: 33; SSB-PriA inh: 35; Mtb UGM inh: 4

Results for CCOc1cc(/C=N/Nc2ncnc(Cl)c2N)ccc1O ?
Rv3671c inh: 9; GDH-TPI counter: 33*; FBA Mtb inh: -3; Mtb bLac sens: -5; Mtb UGM inh: 0

Results for CCc1ccc(/C=C2\SC(=S)N(CC(=O)Nc3cccc(C)c3C)C2=O)cc1 ?
SSB-PriA inh: -21

What do the screens show for `COc1ccc(OC(C)c2ccc(C#N)c(=O)[nH]2)cc1` (stereo not given)?
Rv3671c inh: 7; GDH-TPI counter: 10; FBA Mtb inh: 4; Mtb bLac sens: 6; SSB-PriA inh: 2; Mtb UGM inh: 1

How did Fc1ccc(N2CCN(C3=Nc4cccc5cccc3c45)CC2)cc1 do in these assays?
Rv3671c inh: -4; GDH-TPI counter: 5; FBA Mtb inh: 0; Mtb bLac sens: 88; SSB-PriA inh: 44*; Mtb UGM inh: 0

Results for CSCc1ccc(C(=O)Nc2nc(-c3ccccn3)cs2)cc1 ?
SSB-PriA inh: 114*

What do the screens show for `O=S(=O)(/C=C/c1ccccc1)NCCn1nc(C(F)(F)F)cc1C1CC1`?
SSB-PriA inh: 3

What do the screens show for `CN1C2CCC1/C(=C/c1ccccn1)C(=O)/C2=C\c1ccccn1`?
Rv3671c inh: 0; GDH-TPI counter: 46*; FBA Mtb inh: -3; Mtb bLac sens: 99; SSB-PriA inh: -4; Mtb UGM inh: 0

How did O=C(Nc1ccc(C(=O)O)cc1)/C(=C\c1ccc2c(c1)OCO2)NC(=O)c1ccccc1Cl do in these assays?
GDH-TPI counter: 35*; FBA Mtb inh: 0

What do the screens show for `COc1ccc(-c2ccc(C#N)c(SCC(=O)NCCc3ccccc3)n2)cc1OC`?
Rv3671c inh: -9; GDH-TPI counter: 13; FBA Mtb inh: 152*; Mtb bLac sens: 3; SSB-PriA inh: -3; Mtb UGM inh: 1

Results for COc1cn(CC(=O)Nc2cc(C)on2)c(CN2CCN(C(=O)c3ccco3)CC2)cc1=O ?
SSB-PriA inh: 6

How did COc1ccc(F)cc1S(=O)(=O)NCC#CCOc1ccc2c(c1)OCO2 do in these assays?
SSB-PriA inh: 19

What do the screens show for `c1cncc(-c2csc(Nc3nc4cc5c(cc4s3)OCO5)n2)c1`?
SSB-PriA inh: 6

What do the screens show for `CC(=NNc1ccc(S(=O)(=O)N2CCOCC2)cc1[N+](=O)[O-])C(C)C`?
SSB-PriA inh: 46*

Results for CCc1cc(=O)[nH]c(-n2nc(C)cc2NC(=O)COC)n1 ?
SSB-PriA inh: 39*

What do the screens show for `Cc1ccc(N2C(=O)C3CCCN3C2=S)cc1C` (stereo not given)?
Rv3671c inh: -4; GDH-TPI counter: 3; FBA Mtb inh: 1; Mtb bLac sens: 1; SSB-PriA inh: -1; Mtb UGM inh: -1

How did c1ccc2c(c1)NC1(CCCCCC1)n1c-2nc2ccccc21 do in these assays?
Rv3671c inh: 3; GDH-TPI counter: 12; FBA Mtb inh: 161*; Mtb bLac sens: 0; SSB-PriA inh: 6; Mtb UGM inh: -5

Results for O=C(N/N=C/c1cccc(Oc2ccccc2)c1)c1ccc(O)cc1O ?
GDH-TPI counter: 34*; FBA Mtb inh: 1; Mtb bLac sens: 10; Mtb UGM inh: 2

How did Nc1ccc(C(=O)NN=C2CCCc3c2[nH]c2ccccc32)cc1 do in these assays?
SSB-PriA inh: 18

What do the screens show for `CC(C)S(=O)(=O)c1ccc(CC(=O)N2CCSC(c3ccccc3F)CC2)cc1` (stereo not given)?
SSB-PriA inh: 8

Results for CC(C)c1ccc(C=NNC(=O)CC(=O)NCc2ccccc2)cc1 ?
SSB-PriA inh: -14

Results for O=S(=O)(c1cccc2c(S(=O)(=O)N3CCCCC3)cccc12)N1CCCCC1 ?
SSB-PriA inh: -9

Screens as filed in PubChem BioAssay.
